This is an account of results in PubChem BioAssay AID463173 (ICCB-Longwood Screening Facility, Harvard Medical School, 2010).

Among all 52,000 compounds or so, about 4,300 (8.3%) were called active. For the sample, actives were picked, then their nearest neighbours and some compounds at random. A number with no mark means an inactive call. No stated cut-off is given here; in the data, active means survival mostly below about 52% (no sharp cut-off); inactive means mostly above about 56%.

This experiment concerns DeltatarO mutant. Kind of experiment: growth inhibition of S. aureus wild type versus tarO mutant, primary screen, teichoic acid synthesis inhibitors, RN4220, OD600 (AID 463173). The following applies: OD600, 18 h, hits give low values, screened at 18.75 µg/mL (by protocol).
As to `CC(C)(C)c1ccc(-c2nc(NC(=O)CSc3ncnc4sc5c(c34)CCCC5)ns2)cc1`, the survival was 57% (active).

In the case of `CCCn1c2ccccc2c2cnn(CC(=O)NC(CCSC)C(=O)OC)c(=O)c21` (configuration not stated), the survival was 124%.

For `Cc1cc(OC(C)C(=O)N2CCN(CCc3ccccn3)CC2)ccc1Cl` (configuration not stated), the survival was 68%.

Consider `C=CCn1c(=O)[nH]c2c1c(=O)n(C)c(=O)n2C`, for which the survival was 80%.

Consider `Cc1ccc(CCNC(=O)CCSCc2ccccc2F)cc1`, for which the survival was -4% (active).

As for `COc1ccccc1NC(=O)Cn1nnc(C(=O)Nc2ccccc2Br)c1N`, the survival was 89%.

Consider `CCCOc1ccccc1C(=O)Nc1ccc(-c2nc3ccc(C)cc3s2)cc1`, for which the survival is 29% (active).

On to `CC(C)c1ccc(NS(=O)(=O)c2ccc3nc(-c4ccccc4)[nH]c3c2)cc1`, for which the survival is 67%.

`COc1cccc(C2CC(=O)Nc3cc(OC)c(OC)c(OC)c32)c1OC(C)C` (configuration not stated): the survival is 93%.

As for `COc1cccc(CNC(=O)CSc2n[nH]c(-c3ccccc3Cl)n2)c1`, the survival is 60%.

Turning to `COc1ccc(CCNC(=O)C(=O)NCC(c2cccs2)S(=O)(=O)c2cccs2)cc1` (configuration not stated), the survival was 78%.

Consider `COc1ccc(CCn2cc3c(c2-c2ccccc2Br)c(=O)n(C)c(=O)n3C)cc1OC`, for which the survival was 67%.

For `O=C(NC1CCCCCC1)c1ccc2c(c1)sc1nc(-c3ccccc3)cn12`, the survival is 55%.

For `CCCSc1ncc(Cl)c(C(=O)Nc2nc3ccc(OCC)cc3s2)n1`, the survival was 63%.

Consider `O=C(NCCCN1CCN(c2ccccc2)CC1)c1ccc2nc(Cc3ccccc3)oc2c1`, for which the survival is 92%.

With `COc1ccccc1N1CCN(c2cc(C)nc3nc(-c4ccc(Cl)cc4)nn23)CC1`, the survival was 38% (active).

For `CSc1ccccc1-c1nnc(NC(=O)c2ccc3c(c2)OCCO3)o1`, the survival was 119%.

As for `COc1ccc(C(=O)Nc2ccc3nc(SCc4ccc(C)cc4)sc3c2)cc1`, the survival is 88%.

As for `CCc1ccc(NC(=O)CSc2nc(-c3ccccc3)c(C#N)c(=O)[nH]2)cc1`, the survival was 78%.

As to `Cn1cnc(S(=O)(=O)N2CCC(C(=O)Nc3ccc(OC(F)(F)F)cc3)CC2)c1`, the survival is 92%.

Regarding `COc1ccc(OC)c(Nc2nc3ccccc3nc2-n2nc(C)cc2C)c1`, the survival is 16% (active).

For `CCOc1ccc(C(=O)Nc2ccc3nc(N(CC)CC)cc(C)c3c2)cc1`, the survival was 70%.

For the molecule `CC(C)N(C(C)C)S(=O)(=O)c1ccccc1`, the survival is 100%.

On to `Cc1ccc(-n2nc(CO)c(C(=O)NCc3cccs3)n2)cc1C`, for which the survival is 39% (active).

Turning to `CCOC(=O)c1c(-c2ccc(C)cc2)csc1NC(=O)c1nc(SCC)ncc1Cl`, the survival is 84%.

Consider `CCCOc1cccc(C(=O)NCc2cccnc2)c1`, for which the survival is 81%.

On to `O=C(Cc1ccccc1)Nc1sc2c(c1C(=O)Nc1ccccc1Cl)CCC2`, for which the survival is 34% (active).

Take `Cc1cccc(-c2nc(CSCC(=O)NCCc3ccc(Cl)cc3)c(C)o2)c1`: the survival was -7% (active).

Consider `Cc1ccc(OCCSc2nc3ccccc3n2CC(=O)N2CCOCC2)cc1C`, for which the survival was 53%.

With `Cc1ccc(/C=C/c2onc(C)c2S(=O)(=O)N2CCC(C(=O)Nc3cc(C)ccc3C)CC2)cc1`, the survival is 78%.

Take `CCC(Sc1nc2ccccc2c2nc(-c3ccccc3)nn12)C(=O)Nc1cccc(OC)c1` (configuration not stated): the survival was 94%.

As to `Cc1ccc(C(=O)Nc2cccc(O)c2)cc1S(=O)(=O)N1CCCCCC1`, the survival was 79%.

For `Fc1ccc(-c2noc3ncnc(NC4CCCCC4)c23)cc1`, the survival was 67%.

With `CCc1ccc(CNC(=O)CCSCc2ccccc2F)cc1`, the survival was 96%.

On to `Cc1cc2ccccc2n1CCNC(=O)c1ccc(Br)cc1`, for which the survival was 58%.

For `Cc1csc2nc(COC(=O)c3cccc(NC(=O)COc4ccc(Cl)cc4)c3)cc(=O)n12`, the survival was 94%.

Consider `COc1ccc(NC(=O)COc2ccc(-c3nn(C)c(=O)c4ccccc34)cc2)cc1`, for which the survival is 75%.

As for `CC(=O)Nc1ccc(NC(=O)CCSCCc2ccccn2)cc1`, the survival was 135%.

As to `COc1cc(C(=O)Nc2cc(C)ccc2OCc2cc(=O)n3cc(C)sc3n2)cc(OC)c1OC`, the survival is 89%.

For the molecule `O=C(CN1CCN(c2ncccn2)CC1)N(Cc1ccccc1)c1ccc(F)cc1`, the survival is 78%.

Consider `Cn1c(/C(C#N)=C/C2CC=CCC2)nc2ccccc21` (configuration not stated), for which the survival is 78%.

For `CCOC(=O)c1c(Oc2ccc(OC)cc2)nnc(-c2ccccc2)c1-c1ccccc1`, the survival is 75%.

As for `Cc1ccc(NC(=O)c2ccccc2Br)c(C(=O)c2ccccc2)c1`, the survival is 26% (active).

Consider `CCOC(=O)c1[nH]c(C)c(CCC(=O)NC(C)c2ccccc2)c1C` (configuration not stated), for which the survival was 83%.

As to `CC(=O)c1c(C)oc2ccc(NS(=O)(=O)c3ccc(C(C)C)cc3)cc12`, the survival was 78%.

Turning to `CC1CCC(=O)C(C2(O)C(=O)Nc3ccccc32)C1` (configuration not stated), the survival is 93%.

Regarding `O=C(Nc1cccs1)Nc1cc(C(F)(F)F)ccc1Cl`, the survival was 11% (active).

For the molecule `CCc1c(C)nc2cc(-c3cc(OC)cc(OC)c3)nn2c1NCCCN(CC)CC`, the survival is 113%.

For `O=C(O)c1cc2ccccc2[nH]c1=O`, the survival is 107%.

As to `CCOc1ccc(CNC(=O)c2ccc3oc(=O)n(Cc4ccccc4)c3c2)cc1`, the survival was 79%.

Turning to `O=C(Nc1ccc(F)cc1)c1nc(SCc2ccccc2F)ncc1Cl`, the survival was 99%.

Regarding `COc1ccc(CNC(=O)CSc2nc(-c3ccc(OC)cc3)cc(C(F)(F)F)n2)cc1`, the survival is 83%.

With `Cc1ccc(OCc2ccc(-c3nc(C#N)c(NCc4ccccc4Cl)o3)o2)cc1`, the survival was 100%.

As to `O=C(Cc1ccccc1)Nc1nnc2n1CCS2`, the survival is 71%.

Take `CCc1ccccc1N(CC)C(=O)c1c(C)oc2ncnc(N3CCOCC3)c12`: the survival was 96%.

As to `CCN(c1ccccc1)S(=O)(=O)c1cc(C(=O)Nc2ccc(Br)cc2)ccc1F`, the survival is 6% (active).

Regarding `CCCc1nc2ccccc2n1CC(O)COc1ccccc1` (configuration not stated), the survival was 69%.

Consider `Fc1ccccc1N1CCN(c2ncnc3c2nc2n3CCCC2)CC1`, for which the survival was 84%.

On to `Cc1ccc(CNS(=O)(=O)c2cc3[nH]c(=O)c(=O)[nH]c3cc2C)cc1`, for which the survival is 47% (active).

Regarding `O=C(Cn1c(=O)sc2ccccc21)Nc1cccc(Cl)c1`, the survival is 83%.

For the molecule `CCN1CCN(c2oc(-c3ccc(COc4ccccc4C)o3)nc2C#N)CC1`, the survival was 82%.

For `CCCS(=O)(=O)c1c(Nc2ccccc2C)sc(C(=O)c2ccccc2)c1N`, the survival was 28% (active).

As to `CCCC(=O)Nc1ccc(NC(=O)c2sc3ccccc3c2Cl)cc1`, the survival is 109%.

For the molecule `CC1CCN(C(C(=O)O)c2ccccc2)CC1` (configuration not stated), the survival is 98%.

As to `COc1ccc(N2CCN(S(=O)(=O)c3ccc(-c4ccno4)cc3OC)CC2)cc1`, the survival is 6% (active).

On to `O=C(CNCc1ccco1)Nc1cccc(OC(F)(F)F)c1`, for which the survival is 99%.

In the case of `CCOc1ccc(C(=O)Nc2ccc(-c3nc4ccccc4s3)c(C)c2)cc1OCC`, the survival is 99%.

With `CC(=O)Nc1ccc(-c2cn(CC(=O)NN)cn2)cc1`, the survival was 111%.

As to `Cc1cc(C)c(S(=O)(=O)N2CCC(N3CCN(Cc4ccccc4)C(=O)C3=O)CC2)c(C)c1`, the survival was 68%.

On to `CCN=C1S/C(=C\c2cn(CC(=O)NCCOC)c3ccccc23)C(=O)N1CC`, for which the survival is 95%.

Regarding `CCCCc1nn2c(=O)cc(COC(=O)c3ccccc3NC(=O)c3ccccc3OC)nc2s1`, the survival is 84%.

With `CCOc1ccc(CCNC(=O)Cn2nc(C)c3c(C)n(-c4ccccc4)nc3c2=O)cc1OCC`, the survival is 25% (active).

As for `COC(=O)c1ccc(Cn2nnc3c(=O)[nH]c(C4CCCN(S(=O)(=O)c5cccc(Cl)c5)C4)nc32)cc1` (configuration not stated), the survival was 94%.

As for `Cc1ccc(NC(=O)Cn2nc(C(F)(F)F)c3c2CCCC3)cc1`, the survival is 120%.

As to `CCc1ccc(NC(=O)Cn2ccn(-c3ccc(C)c(C)c3)c(=O)c2=O)cc1`, the survival is 104%.

Take `CC(C)(C)OC(=O)N1CCC(c2c(C(=O)NCc3ccco3)cnn2-c2ccccc2Cl)CC1`: the survival is 76%.

For `O=C(Cn1nc(-c2ccc(Cl)cc2)c2ccccc2c1=O)NCCN1CCOCC1`, the survival is 97%.

On to `CCc1ccc(C2c3c(-c4cc(C)ccc4O)n[nH]c3C(=O)N2CCO)cc1` (configuration not stated), for which the survival is 61%.

Consider `CCOc1ccc(CNC(=O)c2ccc3c(c2)sc2nc(-c4ccccc4)cn23)cc1`, for which the survival is 74%.

On to `CC(C)(C)c1nnc(NC(=O)CS(=O)(=O)Cc2ccccc2)s1`, for which the survival was 95%.

In the case of `Cc1cccc(/C=N/NC(=O)c2ccccn2)c1O`, the survival is 5% (active).

In the case of `Cc1ccc(C2=CC(c3ccccc3F)n3c(nc4ccccc43)N2)cc1C` (configuration not stated), the survival was 70%.

In the case of `CC(=O)Nc1cccc(NC(=O)Cc2csc(COc3cccc(C)c3)n2)c1`, the survival was 89%.

As to `COc1ccc(-n2c(=O)[nH]c3cc(C(=O)NCCc4ccccc4)ccc3c2=O)cc1OC`, the survival was 94%.

As to `Cc1nn(Cc2ccc(Cl)cc2)c(C)c1NC(=O)c1noc2c1CCc1ccccc1-2`, the survival is 31% (active).

On to `Cc1c(NC(=O)c2cc(-c3ccc(Cl)cc3)on2)c(=O)n(-c2ccccc2)n1C`, for which the survival was 121%.

`CC1CCc2onc(C(=O)N3CCN(c4cccc(C(F)(F)F)c4)CC3)c2C1` (configuration not stated): the survival is 37% (active).

In the case of `O=C(NC12CCC(O)C(SC1)C2O)c1ccccc1` (configuration not stated), the survival is 109%.

Take `Cc1nnc(SCC(=O)O)n1N`: the survival is 114%.

`Cc1oc2cc3oc(=O)c(CCC(=O)NCCc4ccccc4F)c(C)c3cc2c1C`: the survival is 94%.

For `CCOC(=O)COc1ccc(CC)cc1C(=O)c1ccn2nc(-c3ccc(Cl)cc3)cc2n1`, the survival was 74%.

In the case of `CC(C)c1ccc(NC(=O)N2CCN(c3ccc(Cl)c(Cl)c3)CC2)cc1`, the survival was 87%.
